Results taken from PubChem BioAssay AID1117293 (Broad Institute, 2014).
Measured potencies and affinities stand elsewhere. Results filed as inconclusive are left out. Active and inactive are the calls of the source.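 How the source made its calls: active means cytotoxic in every repeat run, with fitted half-maximal concentration at most twice the top tested dose; inconclusive means runs disagree, or flat partial drop, or poor curve fit; inactive means inactive in every run.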

Assay: HEK293T cell cytotoxicity, dose response, cytotoxicity control, CellTiter-Glo luminescence, dry powder, set 20 (AID 1117293)

SMILES	outcome
O=C(Nc1cc(C(F)(F)F)ccc1N1CCCCC1)c1ccc(S(=O)(=O)O)cc1	inactive
COc1ccc(C(=O)Nc2cc(F)ccc2N2CCCCC2)cc1S(=O)(=O)O	inactive
Cc1ccc(NC(=O)NC2(C(=O)N3CCN(c4ccccc4)CC3)CCCCC2)cc1	inactive
CC(=O)N1CCN(C(=O)C2(NC(=O)Nc3cccc(F)c3)CCCCC2)CC1	inactive
COc1ccc(C(=O)Nc2cccc(C(F)(F)F)c2)cc1S(=O)(=O)O	inactive
CC(=O)N1CCN(C(=O)C2(NC(=O)Nc3ccc(C(F)(F)F)cc3)CCCC2)CC1	inactive
Cc1ccccc1S(=O)(=O)Nc1cc(C(F)(F)F)ccc1N1CCCCC1	inactive
COc1ccc(C(=O)Nc2cc(C)ccc2N2CCCCC2)cc1S(=O)(=O)O	inactive
Cc1ccc(NC(=O)NC2(C(=O)N3CCNCC3)CCCCC2)cc1	inactive
COc1ccc(C(=O)Nc2ccccc2N2CCCCC2)cc1S(=O)(=O)O	inactive
CC(=O)N1CCN(C(=O)C2(NC(=O)Nc3ccc(F)cc3)CCCC2)CC1	inactive
Cn1cnc(S(=O)(=O)Nc2cc(C(F)(F)F)ccc2N2CCCCC2)c1	inactive
CC(=O)N1CCN(C(=O)C2(NC(=O)Nc3ccccc3F)CCCCC2)CC1	inactive
CC(=O)N1CCN(C(=O)C2(NC(=O)Nc3ccc(C(C)C)cc3)CCCCC2)CC1	inactive
COc1ccc(C(=O)Nc2cc(C(F)(F)F)ccc2N2CCOCC2)cc1S(=O)(=O)O	inactive
CC(=O)N1CCN(C(=O)C2(NC(=O)Nc3ccccc3C(F)(F)F)CCCCC2)CC1	inactive
